Values joined by “and” are separate entries in the source; they are usually repeats but may differ in a detail not shown here. Equal entries are not always repeated. Results filed as inconclusive are left out. More than one record can exist for a structure, and the calls need not agree. Active and inactive are the calls of the source. The calls were made as follows, unless noted: active = hit-call score of the fitted dose curve at least 0.9, where 1 is the maximum; inactive = score below 0.9.

Tumor necrosis factor (Homo sapiens), sequence (P01375 whole entry, looked up): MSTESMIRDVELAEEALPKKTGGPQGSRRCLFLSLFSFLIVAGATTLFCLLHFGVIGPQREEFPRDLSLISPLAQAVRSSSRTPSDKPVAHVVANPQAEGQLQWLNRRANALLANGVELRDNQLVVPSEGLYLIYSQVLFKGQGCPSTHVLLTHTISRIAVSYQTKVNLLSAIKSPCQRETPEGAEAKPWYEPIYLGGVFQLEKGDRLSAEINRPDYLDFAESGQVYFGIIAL

Read-out in the first test: Interleukin 17A (IL17A), IL17A (gene 3605)
Put plainly: BSK_BT_xIL17A: BioMAP Diversity Plus: BT Assay for Interleukin 17A (IL17A) Biomarker Activity (AID 2284229). To be noted: primary human B cells with PBMC. The procedure, abridged: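 Chemicals were added to a human B cell and PBMC co-culture. After 24 h, secreted IL-17A was measured with Luminex xMAP. Curves were fitted in the positive direction, with DMSO wells as baseline.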
The term AC50 denotes the concentration at which the activity in the assay is half-maximal. Regarding `NS(=O)(=O)C(F)(F)C(F)(F)C(F)(F)C(F)(F)C(F)(F)C(F)(F)C(F)(F)C(F)(F)F`, the AC50 was 46.5 µM (active) and the result was inactive.
Turning to `O=C(O)C(F)(F)C(F)(F)C(F)(F)C(F)(F)C(F)(F)C(F)(F)C(F)(F)C(F)(F)C(F)(F)F`, the concentration at half-maximal activity (AC50) was 37.8 µM (active) and the outcome was inactive.
Turning to `O=C(O)C(F)(F)C(F)(F)C(F)(F)C(F)(F)C(F)(F)C(F)(F)C(F)(F)C(F)(F)F`, the outcome was inactive.
Same read-out and setting: under `Sc1ccccc1` stands “inactive”.
`O=C(O)C(F)(F)C(F)(F)C(F)(F)C(F)(F)C(F)(F)F`: the outcome was inactive.
As for `Oc1c(Cl)c(Cl)c(Cl)c(Cl)c1Cl`, the result was inactive.
The same measure, in the same setting: then `O=S(=O)(O)C(F)(F)C(F)(F)C(F)(F)C(F)(F)F`, with “inactive”; and `O=S(=O)(O)C(F)(F)C(F)(F)C(F)(F)C(F)(F)C(F)(F)C(F)(F)F`, with “inactive”.

Read-out in another test: Tumor necrosis factor (Homo sapiens) (UniProt P01375)
Put plainly: BSK_BT_xTNFa: BioMAP Diversity Plus: BT Assay for Tumor necrosis factor alpha (TNF-alpha) Biomarker Activity (AID 2284230). To be noted: primary human B cells with PBMC. The procedure, abridged:
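Compounds were added to a B cell plus PBMC co-culture, and after 24 h secreted TNF-alpha was quantified with Luminex xMAP technology, with responses fitted upward from the DMSO control.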
For `NS(=O)(=O)C(F)(F)C(F)(F)C(F)(F)C(F)(F)C(F)(F)C(F)(F)C(F)(F)C(F)(F)F`, the AC50 is 46.3 µM (active) and 25 µM (active).
With `O=C(O)C(F)(F)C(F)(F)C(F)(F)C(F)(F)C(F)(F)C(F)(F)C(F)(F)C(F)(F)C(F)(F)F`, the result was inactive.
In the case of `O=C(O)C(F)(F)C(F)(F)C(F)(F)C(F)(F)C(F)(F)C(F)(F)C(F)(F)C(F)(F)F`, the AC50 is 49.8 µM (active) and the result was inactive.
Take `Sc1ccccc1`: the result was inactive.
As for `O=C(O)C(F)(F)C(F)(F)C(F)(F)C(F)(F)C(F)(F)F`, the result was inactive.
On the same count and under the same terms, then `Oc1c(Cl)c(Cl)c(Cl)c(Cl)c1Cl`, with “inactive”; and `O=S(=O)(O)C(F)(F)C(F)(F)C(F)(F)C(F)(F)F`, with “inactive”.
In the case of `O=S(=O)(O)C(F)(F)C(F)(F)C(F)(F)C(F)(F)C(F)(F)C(F)(F)F`, the outcome was inactive.

Read-out in another test: Vascular cell adhesion molecule 1 (VCAM1), VCAM1 (gene 7412)
Briefly: BSK_MyoF_VCAM1: BioMAP Diversity Plus: MyoF Assay for Vascular cell adhesion molecule 1 (VCAM1) Biomarker Activity (AID 2284231). To be noted: primary human lung fibroblasts. The procedure, abridged: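 Steps: fibroblasts from human lung exposed to compound; biomarker quantified by ELISA at 24 h; values analysed for upward change over the DMSO baseline.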
`NS(=O)(=O)C(F)(F)C(F)(F)C(F)(F)C(F)(F)C(F)(F)C(F)(F)C(F)(F)C(F)(F)F`: the AC50 is 20.2 µM (active) and 26.5 µM (active).
Still for that read-out and setting: under `O=C(O)C(F)(F)C(F)(F)C(F)(F)C(F)(F)C(F)(F)C(F)(F)C(F)(F)C(F)(F)C(F)(F)F` stands 48.6 µM (active) and 44.7 µM (active); under `O=C(O)C(F)(F)C(F)(F)C(F)(F)C(F)(F)C(F)(F)C(F)(F)C(F)(F)C(F)(F)F`, 30 µM (active) and 42.6 µM (active).
As to `Sc1ccccc1`, the result was inactive.
On the same count and under the same terms, under `O=C(O)C(F)(F)C(F)(F)C(F)(F)C(F)(F)C(F)(F)F` stands “inactive”.
Turning to `Oc1c(Cl)c(Cl)c(Cl)c(Cl)c1Cl`, the AC50 was 2.41 µM (active).
In the case of `O=S(=O)(O)C(F)(F)C(F)(F)C(F)(F)C(F)(F)F`, the result was inactive.
Regarding `O=S(=O)(O)C(F)(F)C(F)(F)C(F)(F)C(F)(F)C(F)(F)C(F)(F)F`, the result was inactive.

System in the next test: not listed separately
Put plainly: UKN2_HCS_IMR90_cell_viability: Viability Assessment in the University of Konstanz (UKN) Leist Lab Neural Crest Cell Migration Assay in human induced IMR90 Pluripotent Stem Cells (UKN2) (AID 2284233).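 Also: cells exposed to compound for 24 h after a 24 h migration phase.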
Conditions: not given
In outline:
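After calcein-AM/Hoechst staining, viability is quantified by high-content fluorescence imaging, relative to DMSO, in iPSC (IMR90)-derived neural crest cells. Exposure lasts 24 h, starting after a 24 h migration period on PLO/laminin/fibronectin coating.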
As to `CO/C=C(/C(=O)OC)c1ccccc1COc1cccc(C(F)(F)F)n1`, the AC50 was 50 µM (active).
For the molecule `O=S(=O)(O)C(F)(F)C(F)(F)C(F)(F)C(F)(F)F`, the molecule was called inactive.
The same measure, in the same setting: under `CCOP(=S)(OCC)SCSC(C)(C)C` stands “inactive”; under `O=S(=O)(O)C(F)(F)C(F)(F)C(F)(F)C(F)(F)C(F)(F)C(F)(F)F`, “inactive”.

System in another test: not listed separately
Briefly: CCTE_Mundy_HCI_Cortical_NOG_NeuronCount: CCTE's Neurite Outgrowth Assay in rat cortical cells for Neuron Count, Mundy Lab (AID 2284236; active = hit-call score of the fitted dose curve at least 0.9, where 1 is the maximum;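 also: neurons counted by imaging betaIII-tubulin and Hoechst stained cortical cells; cells exposed to compound for about 48 hours before fixation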).
Conditions: not given
In outline: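 Read-out: neuron number by high-content imaging of betaIII-tubulin (Alexa Fluor-488) and Hoechst-labelled rat primary cortical cells.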
As for `ClC1=C(Cl)[C@]2(Cl)[C@@H]3[C@@H]4C[C@@H]([C@H]5O[C@@H]45)[C@@H]3[C@@]1(Cl)C2(Cl)Cl`, the AC50 is 21.7 µM (active).
Same read-out and setting: then `CO/C=C(/C(=O)OC)c1ccccc1COc1cccc(C(F)(F)F)n1`, with 2.81 µM (active).
The same measure, in the same setting: under `ClC1=C(Cl)[C@]2(Cl)[C@@H]3[C@@H](Cl)[C@H]4O[C@H]4[C@@H]3C1(Cl)C2(Cl)Cl` stands 34.2 µM (active).
For `O=S(=O)(O)C(F)(F)C(F)(F)C(F)(F)C(F)(F)F`, the outcome was inactive.
Consider `CCOP(=S)(OCC)SCSC(C)(C)C`, for which the AC50 is 68.1 µM (active).
`O=S(=O)(O)C(F)(F)C(F)(F)C(F)(F)C(F)(F)C(F)(F)C(F)(F)F`: the molecule was classed as inactive.

System in the next test: not listed separately
Briefly: CCTE_Mundy_HCI_Cortical_NOG_BPCount: CCTE's Neurite Outgrowth Assay in rat cortical cells for Branch Point Count, Mundy Lab (AID 2284237).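 As to AC50: branch points counted about two days after chemical exposure.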
Conditions: not given
In outline: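 Measured 50.33 h after dosing, this morphology endpoint uses rat primary cortical cultures labelled for betaIII-tubulin. Branch points are quantified by high-content imaging, with DMSO as negative control and baseline.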
Regarding `C=CC(N)=O`, the call was inactive.
`CO/C=C(/C(=O)OC)c1ccccc1COc1cccc(C(F)(F)F)n1`: the AC50 is 1.28 µM (active).
On to `COc1ccc(O)c(C(C)(C)C)c1`, for which the result was inactive.
For `ClC1=C(Cl)[C@]2(Cl)[C@@H]3[C@@H](Cl)[C@H]4O[C@H]4[C@@H]3C1(Cl)C2(Cl)Cl`, the AC50 was 9.79 µM (active).
Take `O=S(=O)(O)C(F)(F)C(F)(F)C(F)(F)C(F)(F)F`: the molecule was called inactive.
The same measure, in the same setting: under `O=S(=O)(O)C(F)(F)C(F)(F)C(F)(F)C(F)(F)C(F)(F)C(F)(F)F` stands “inactive”.

Read-out in another test: Collagen I, COL1A1 (gene 1277)
Briefly: BSK_MyoF_CollagenI: BioMAP Diversity Plus: MyoF Assay for Collagen I Biomarker Activity (AID 2284238). To be noted: primary human lung fibroblasts. In outline: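 Multiplexed primary human lung fibroblast system; Collagen I measured by ELISA at 24 h post-dose. Increases are referenced to DMSO.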
Take `NS(=O)(=O)C(F)(F)C(F)(F)C(F)(F)C(F)(F)C(F)(F)C(F)(F)C(F)(F)C(F)(F)F`: the AC50 is 22.6 µM (active).
Turning to `O=C(O)C(F)(F)C(F)(F)C(F)(F)C(F)(F)C(F)(F)C(F)(F)C(F)(F)C(F)(F)C(F)(F)F`, the AC50 is 15.8 µM (active) and 18.9 µM (active).
Same read-out and setting: then `O=C(O)C(F)(F)C(F)(F)C(F)(F)C(F)(F)C(F)(F)C(F)(F)C(F)(F)C(F)(F)F`, with 37.9 µM (active) and 34.1 µM (active).
Turning to `Sc1ccccc1`, the outcome was inactive.
Still for that read-out and setting: under `O=C(O)C(F)(F)C(F)(F)C(F)(F)C(F)(F)C(F)(F)F` stands “inactive”.
`Oc1c(Cl)c(Cl)c(Cl)c(Cl)c1Cl`: the AC50 was 2.58 µM (active).
Consider `O=S(=O)(O)C(F)(F)C(F)(F)C(F)(F)C(F)(F)F`, for which the outcome was inactive.
On to `O=S(=O)(O)C(F)(F)C(F)(F)C(F)(F)C(F)(F)C(F)(F)C(F)(F)F`, for which the result was inactive.

These data come from PubChem BioAssay (EPA / NIEHS).
